Hit rate of the full screen: of about 310,000 compounds, about 14,000 (4.5%) showed an effect of 50% or more. Effects have a minus sign here. The list comes from a sample in which strong results are over-represented; it also holds similar structures and randomly drawn compounds.
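Further: peak tail current of the secondary pulse compared with the same well before compound.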

For this assay, the target named is human ether-à-go-go-related gene (hERG) potassium channel (human, UniProt Q12809). Description: primary screen, population patch clamp on CHO cells stably expressing hERG; higher = less effect of the substance.
Chain of human ether-à-go-go-related gene (hERG) potassium channel (Q12809 whole entry, looked up): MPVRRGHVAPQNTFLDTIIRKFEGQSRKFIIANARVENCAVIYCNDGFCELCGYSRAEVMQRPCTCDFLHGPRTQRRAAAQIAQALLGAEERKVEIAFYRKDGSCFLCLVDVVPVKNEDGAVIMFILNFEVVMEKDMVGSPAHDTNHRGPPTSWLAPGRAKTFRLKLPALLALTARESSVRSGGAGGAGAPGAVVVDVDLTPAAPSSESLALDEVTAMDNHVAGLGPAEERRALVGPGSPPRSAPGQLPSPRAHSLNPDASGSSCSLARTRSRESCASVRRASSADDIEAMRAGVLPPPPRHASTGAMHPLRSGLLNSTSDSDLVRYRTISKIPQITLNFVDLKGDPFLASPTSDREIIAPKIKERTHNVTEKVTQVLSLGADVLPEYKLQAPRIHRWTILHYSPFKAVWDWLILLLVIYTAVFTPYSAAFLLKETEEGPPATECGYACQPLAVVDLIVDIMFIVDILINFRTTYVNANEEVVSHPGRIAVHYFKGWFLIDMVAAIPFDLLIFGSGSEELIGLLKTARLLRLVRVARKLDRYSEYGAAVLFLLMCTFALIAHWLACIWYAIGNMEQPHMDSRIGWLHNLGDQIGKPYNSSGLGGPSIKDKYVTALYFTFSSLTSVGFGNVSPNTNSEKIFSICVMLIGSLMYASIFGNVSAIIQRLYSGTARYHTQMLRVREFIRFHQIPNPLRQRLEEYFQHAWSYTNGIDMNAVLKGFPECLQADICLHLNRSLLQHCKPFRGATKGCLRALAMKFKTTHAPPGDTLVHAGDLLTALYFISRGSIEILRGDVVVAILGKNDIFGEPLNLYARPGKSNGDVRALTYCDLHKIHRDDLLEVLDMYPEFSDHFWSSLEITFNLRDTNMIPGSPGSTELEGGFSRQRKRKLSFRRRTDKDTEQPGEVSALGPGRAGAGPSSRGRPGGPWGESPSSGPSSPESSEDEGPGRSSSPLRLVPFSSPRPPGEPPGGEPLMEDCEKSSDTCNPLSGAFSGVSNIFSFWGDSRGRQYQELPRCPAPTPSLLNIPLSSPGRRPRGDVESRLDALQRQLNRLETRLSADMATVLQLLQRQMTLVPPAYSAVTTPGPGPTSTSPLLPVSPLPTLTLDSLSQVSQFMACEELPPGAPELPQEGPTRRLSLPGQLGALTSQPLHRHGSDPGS
As for `CCc1ccc2[nH]c(=O)c(C(c3nnnn3Cc3ccc(OC)cc3)N3CCOCC3)cc2c1` (stereo not drawn), the “hERG current change (%, negative = inhibition) at 10uM” value was -19.1%.
Consider `COc1ccc(CNC(=O)Nc2ccc3c(c2)N(C)C(=O)CS3)cc1`, for which the “hERG current change (%, negative = inhibition) at 10uM” value is -0.138%.
On to `CCn1c(CCNC(=O)c2ccc(C)cc2)nnc1SCc1ccc(Cl)c(Cl)c1`, for which the “hERG current change (%, negative = inhibition) at 10uM” value was -45.7%.
With `O=C(Nc1cccc(-c2cccc(F)c2)c1)C1CCN(Cc2ccco2)CC1` the figure was -67.5%; with `C/C(=N\Nc1ccccc1Cl)c1ccc(-n2ccnc2)cc1`, -7.1%.
Take `CCOc1ccccc1CN1CCCC(C(=O)Nc2cccc(-n3cccn3)c2)C1` (stereo not drawn): the “hERG current change (%, negative = inhibition) at 10uM” value is listed as -69.5%.
In the case of `CCn1nc(C)c(CN2CCC(C(=O)Nc3cccc(-c4cccc(F)c4)c3)CC2)c1C`, the “hERG current change (%, negative = inhibition) at 10uM” value is given as -67%.
For `COc1ccc(C(=O)COC(=O)CCCC(=O)NC2CCCCC2)cc1`, the “hERG current change (%, negative = inhibition) at 10uM” value turned out to be 2.77%.
As for `Cc1ccc(NC(=O)C(C)Sc2nnc(-c3cccnc3)n2-c2ccccc2)cc1` (stereo not drawn), the “hERG current change (%, negative = inhibition) at 10uM” value is -81.4%.
For the compound `O=C(O)c1ccc2c(=O)n3cc(C(=O)c4ccccc4O)cc(Cl)c3nc2c1`, the “hERG current change (%, negative = inhibition) at 10uM” value is given as 1.38%.
Take `COc1ccc(N(CC(=O)NC2CC3CCC2C3)S(=O)(=O)c2ccccc2)cc1Cl` (stereo not drawn): the “hERG current change (%, negative = inhibition) at 10uM” value is -19.4%.
Regarding `CCCn1c(C(O)c2ccc(C)cc2)nc2ccccc21` (stereo not drawn), the “hERG current change (%, negative = inhibition) at 10uM” value is given as 15.8%.
Consider `Cc1ccc(C(=O)O/N=C(\N)Cc2ccc([N+](=O)[O-])cc2)c(Cl)c1`, for which the “hERG current change (%, negative = inhibition) at 10uM” value was -46.3%.
Under `Cn1c(SCC(=O)N2CCN(c3ccccc3)CC2)nnc1-c1c[nH]c2ccccc12` stands -50.5%.
With `COCCNc1c(-c2ccc(OC)cc2)nc2ccc(Cl)cn12` the figure was -39.5%; with `Cc1cccc(NC(=O)c2ccccc2NC(=O)c2ccccc2)n1`, -0.693%.
On to `COc1cc(C(=O)OCC(=O)N2CC(C)OC(C)C2)cc(OC)c1OC` (stereo not drawn), for which the “hERG current change (%, negative = inhibition) at 10uM” value was 33%.
With `Cl.OCCNc1nc(Nc2ccc(O)cc2)nc2ccccc12`, the “hERG current change (%, negative = inhibition) at 10uM” value is given as -28.6%.
As to `CN(Cc1ccccc1)S(=O)(=O)c1ccc(OCC(=O)Nc2cccc([N+](=O)[O-])c2)cc1`, the “hERG current change (%, negative = inhibition) at 10uM” value is reported as -9.01%.
As for `COc1ccc(C(=O)N2CCN=C2SC)cc1`, the “hERG current change (%, negative = inhibition) at 10uM” value is given as 1.04%.
Consider `FC(F)(F)Oc1ccc(NC(=S)NCc2ccccc2)cc1`, for which the “hERG current change (%, negative = inhibition) at 10uM” value is reported as 4.62%.
Take `c1ccc(-n2nnc3cnccc32)cc1`: the “hERG current change (%, negative = inhibition) at 10uM” value is listed as 12%.
`O=C(O)c1ccc([N+](=O)[O-])c(CS(=O)(=O)c2ccc(Cl)cc2)c1`: the “hERG current change (%, negative = inhibition) at 10uM” value was 6.82%.
Consider `Cc1cccn2c(=O)c3cc(C(=O)NCCc4ccccc4)c(=N)n(CCCn4ccnc4)c3nc12`, for which the “hERG current change (%, negative = inhibition) at 10uM” value is given as -74.4%.

Source of the values: paper PMC4336329 (PLoS ONE, 2015).
